# HADH2 inhib = blocks human hydroxyacyl-CoA dehydrogenase type II; recombinant HADH2, NADH fluorescence, beta-hydroxybutyryl-CoA; Q99714; 73,000 tested, 3.4% active; AID 886; Potency, µM (doses to about 57.1 µM), for inactives: at the highest dose activity change, negative = inhibition, usual class: inhibitors; note: potency is the fitted concentration of half-maximal effect; % is set by controls: 0 for no effect and ±100 for the full control effect; nearly all actives have a fitted effect of over 60% in size
# Target sequence (Q99714 whole entry, looked up, one chain of several): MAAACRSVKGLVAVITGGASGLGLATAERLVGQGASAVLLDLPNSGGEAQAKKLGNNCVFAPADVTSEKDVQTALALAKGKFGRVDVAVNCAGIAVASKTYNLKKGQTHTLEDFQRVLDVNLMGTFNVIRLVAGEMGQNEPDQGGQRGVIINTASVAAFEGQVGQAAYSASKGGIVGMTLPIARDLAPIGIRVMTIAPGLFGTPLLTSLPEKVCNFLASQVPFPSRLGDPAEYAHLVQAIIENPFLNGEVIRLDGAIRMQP
#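 NADH fluorescence (ex 360/em 450 nm) read every 30 s for 4 min; activity taken as last-minus-first time point difference. Enzyme 20 nM, NAD+ 1 mM, beta-hydroxybutyryl-CoA 90 uM, pH 9.0 Tris buffer.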
# CRE Fsk mod = alters forskolin-stimulated CRE reporter signaling in CHO cells; Potency, µM (series often up to 38.2 µM), without a hit: top-dose activity change, negative = inhibition, most hits filed as activators; AID 662; 71,000 tested, 2.5% active; CHO CRE-bla reporter (cAMP response element driving beta-lactamase), forskolin EC10, beta-lactamase ratio; active = well fitted activation curve with a large enough effect in the signal ratio, with a control signal flat, not every such curve was filed as active; inconclusive = small, poorly fitted or top-dose-only effect, or effect the other way, or a change in a side signal; the % refers to the signal ratio; note: potency is the fitted concentration of half-maximal effect; % of control where 0% means no effect
#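 The 460nm/530nm emission ratio after CCF4 loading defined %Activity, from which AC50 values were obtained. CRE-bla CHO cells received compound dilution series together with an EC10 level of NKH 477 for 3 hours at 37 degrees Celsius.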
# 4-MU autofl = compounds fluorescent in 4-MU spectral region; compound autofluorescence, 340/450 nm, 4-MU equivalents; hits give high values; max dye-equivalent concentration, M; 59,000 tested, 11% active; AID 589; in the data active = max dye-equivalent concentration above about 10 nM; inconclusive = mostly about 1.1 nM to 9.6 nM
#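 Intrinsic fluorescence at 340/450 nm (ex/em) was read after 15 min at room temperature in pH 8.0, 100 mM Tris. Each compound concentration expressed as 4-MU-equivalent concentration from a six-point 4-MU standard series on each plate.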
# AID923 = qHTS Assay for Allosteric/Competitive Inhibitors of Caspase-1: Spectroscopic Profiling in AFC Spectral Region | 75,000 tested, 1.1% active | Potency, µM (top dose mostly 57.5 µM), for the others: top-dose fluorescence increase, most hits filed as activators | AID 923, 2007 | compound fluorescence, AFC spectral region (405/520 nm); note: potency is the fitted concentration of half-maximal effect; 0% is about no effect
#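 Compound autofluorescence profiled at 405 nm ex/520 nm em during kinetic caspase 1 run (50 nM enzyme, 5 uM Ac-WEHD-AFC, HEPES pH 7.5, 10 mM DTT). Titration up to 57 uM; baseline from regression intercept, normalized to AFC standard curve.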
# HSD17B inh = inhibitors of human HSD17B10 dehydrogenase; Q99714; recombinant HSD17B10, NADH fluorescence kinetic; Potency, µM (series often up to 57.1 µM), inactives show at the highest dose activity change, negative = inhibition, most hits filed as inhibitors; 75,000 tested, 7.6% active; AID 893;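 note: the protocol describes HADH2 (HSD17B10) and not the HSD17B4 of the title; potency is the fitted concentration of half-maximal effect; % is set by controls: 0 for no effect and ±100 for the full control effect; nearly all actives have a fitted effect of over 70% in size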
#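 Enzyme plus compound, 15 min room temperature; substrate mix added (NAD+ 1 mM, beta-hydroxybutyryl-CoA 90 uM final); plates read kinetically for NADH fluorescence. HADH2 was His-tagged, E. coli-derived, 20 nM.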
# A350 fluor = compound fluoresces in the Alexa 350 spectral region | max dye-equivalent concentration, M | Compound autofluorescence, 340/450 nm, Alexa 350 dye-equivalents; hits give high values | 59,000 tested, 11% active; in the data active = max dye-equivalent concentration above about 10 nM; inconclusive = mostly about 1.1 nM to 9.6 nM
# * hit, by the source's call; i = inactive; ? = inconclusive; / = no result shown; ! = not confirmed by another sample; [ ] = dose if it differs, or a comment. Most compounds without a hit are left out; they make up all but 14% or so of the library. Unless noted, calls come from the whole dose curve; as a rule, active = well fitted curve in the direction sought with a large enough effect; inconclusive = small, poorly fitted or top-dose-only effect, or another doubt; inactive = no such curve, though single readings can be large; an effect the other way counts as inactive or inconclusive.
SMILES,HADH2 inhib,CRE Fsk mod,4-MU autofl,AID923,HSD17B inh,A350 fluor
COC(=O)C1Cc2c([nH]c3ccccc23)C(C)N1 (stereo unspecified),-4%,-6%,?,5%,13µM*,?
Cc1cc(C(F)(F)F)c2c(C)nn(CCc3nn[nH]n3)c2n1,?,?,i,-1%,32µM*,?
CC1=c2c(oc3cc(O)c(Nc4c(C)cc(O)cc4O)c(C)c23)=CC(=O)C1=Nc1c(C)cc(O)cc1O,3.2µM*,-4%[7.6 µM],?,-2%[11.5 µM],3.2µM*,?
O=C(Nc1ccc2nsnc2c1)c1ccc2c(c1)OCO2,?,16%,1.1e-08M*,4%,?,1.1e-08M*
O=C1c2ccccc2NC(c2ccco2)N1O (stereo unspecified),-15%,-6%,/,0%,-5%,/
COC(=O)c1c(N)sc(C(=O)N2CCOCC2)c1C,-3%,14%,i,2%,-1%,i
C#C[C@]1(O)CCC2C3CCC4=C(CCC(=O)C4)C3CC[C@@]21C (stereo partly specified),/,/,/,3%,1%,/
COC(=O)c1sc2nc3c(cc2c1N)C(=O)CC(C)(C)C3,1%,5%,i,-1%,-6%,i
Cc1nc2sccn2c(=O)c1CCN1CCC(=C(c2ccccc2)c2ccc(F)cc2)CC1,?,?,i,-2%,32µM*,i
CN(/N=C\c1ccccc1O)c1ccc2ccccc2n1,9%[11.4 µM],-15%[7.6 µM],i,-1%[11.5 µM],3%[11.4 µM],i
CC(=O)c1ccccc1OC(=O)c1ccco1,5%,-4%,/,0%,-13%,/
CC(C)C1COc2cc3oc(=O)ccc3cc2O1 (stereo unspecified),/,/,/,-1%,32µM*,/
Cc1cccc(Cc2nnc(NC(=O)c3cccc(S(=O)(=O)N4CCOCC4)c3)s2)c1,3%,/,/,-1%,-16%,/
c1ccc(-c2nc3nonc3c3nc4ccccc4n23)cc1,?,19%,9.2e-08M*,-1%,32µM*,7.3e-08M*
Cc1cc2c(=O)[nH]c(N)nc2nc1C,-4%[11.4 µM],-6%[7.6 µM],?,4%[11.5 µM],-3%[11.4 µM],?
Cc1cccc(Cn2cnc3c(nnn3Cc3ccccc3F)c2=O)c1,-3%,1.3µM*,i,1%,4%,i
CCOc1ccccc1NC(=O)CSc1ncnc2c1oc1ccccc12,-1%,0.63µM*,i,0%,8%,i
Cc1nc(N2CCN(Cc3ccccc3)CC2)c(C#N)c2c1COC(C)(C)C2,/,/,i,/,/,?
O=C(Nc1nccs1)c1cccc(NC(=O)C2CC2)c1,-17%,-19%,i,-1%,-3%,i
O=C(Nc1nc2ccccc2n1CCOc1ccccc1)c1ccco1,5%,13%,i,-3%,-9%,i
CCOC(=O)c1sc2nc(N3CCOCC3)c3c(c2c1N)CCC3,?,10µM*,5.5e-07M*,7%,13µM*,7.5e-07M*
C(=Nc1cnc2ccccc2c1)c1ccc2ccccc2n1,-20%[11.4 µM],-12%[7.6 µM],1.6e-07M*,-2%[11.5 µM],?,1.8e-07M*
Cc1noc(C)c1C(=O)N1CCC2(CCCN(Cc3ccccc3)C2)CC1,8%,-5%,?,0%,7%,?
O=C(NCc1cccc(C(F)(F)F)c1)C1CCN(c2ncccn2)CC1,5%,-6%,i,0%,1%,i
CCOc1ccccc1-n1nnnc1SCc1nc2ccccc2s1,-13%,-2%,i,10%,-14%,i
SMILES,HADH2 inhib,CRE Fsk mod,4-MU autofl,AID923,HSD17B inh,A350 fluor
Cc1ccc(S(=O)(=O)Nc2ccccc2C(=O)c2ccc(C)c(C)c2)cc1,11%[11.4 µM],7%[7.6 µM],3.3e-08M*,-2%[11.5 µM],?,3.7e-08M*
N#CCCn1c(C(C#N)(CCC#N)CCC#N)nc2ccccc21,6%,/,/,-1%,6%,/
O=C(NCCc1ccccc1)C1c2ccccc2C(=O)N1C1CC1 (stereo unspecified),8%,?,i,0%,2%,i
COCCN(CCOC)C(=O)CCn1c(=O)oc2ccccc21,0%,3%,i,-2%,-1%,i
O=S(=O)(c1cccc(-c2cn3cccnc3n2)c1)N1CCOCC1,10µM*,?,2.3e-06M*,-1%,32µM*,3.2e-06M*
Cc1ccc(NC(=O)CCn2cccc2)cc1Cl,9%,/,/,0%,-3%,/
CCc1cc2c(SCC(=O)C(C#N)=C3N(C)c4ccccc4N3C)ncnc2s1,0%,0%,1.6e-08M*,1%,?,2.1e-08M*
COC(=O)c1[nH]c2ccc(C)cc2c1NC(=O)CN1CCN(Cc2ccccc2)CC1,?,21%,2.5e-08M*,13%,32µM*,?
CC(C)C[C@H]1C(=O)N2CCC[C@@H]2[C@]2(O)O[C@](NC(=O)[C@H]3C=C4c5cccc6[nH]c(Br)c(c56)C[C@H]4N(C)C3)(C(C)C)C(=O)N12,-4%[25.6 µM],?,2.7e-08M*,9%[25.7 µM],-6%[25.6 µM],2.4e-08M*
O=C(CCN1C(=O)c2ccccc2C1=O)Nc1ccc(-c2nc3ccccc3o2)cc1,-15%,-4%,i,1%,14%,i
CCCn1c(C)nc2c(NCCN3CCOCC3)nc(C)nc21,13%,5%,/,0%,23%,/
COc1cccc2cc(-c3csc(CCn4nc(C)cc4C)n3)c(=O)oc12,-2%,?,3.1e-08M*,2%,?,3.8e-08M*
O=C(c1ccncc1)N1CCC2(CC1)CCN(c1ccc(-c3ccccc3)cc1)CC2,7%,-5%,i,0%,-13%,i
CC(=O)CSc1ncnc2c1oc1ccccc12,?,4µM*,i,1%,-4%,?
O=C(Nc1cccc(NC(=O)c2ccco2)c1)c1ccc2c(c1)OCO2,5%,0%,8.9e-08M*,5%,?,9.3e-08M*
CCOc1ccc(C2=CS/C(=C(\C#N)c3nnc4n3CCCCC4)N2CC)cc1,-7%,?,i,0%,-14%,i
O=C(NC12CCC(O)C(SC1)/C2=N/O)c1ccccc1 (stereo unspecified),17%,11%,i,3%,2%,i
CCc1c(C)nc2[nH]nc(-c3ccccc3)n2c1=O,9%,5%,/,1%,32µM*,/
CCOC(=O)c1sc(NC(=O)c2ccc(Br)o2)cc1C,8%,-2%,1.7e-08M*,0%,?,2.3e-08M*
COc1ccccc1NC(=O)N(CCN(C)C)Cc1cc2cc(C)ccc2[nH]c1=O,-1%,-3%,i,-2%,-14%,i
CSCCC1NC2(C(=O)Nc3c(C)cc(Cl)cc32)[C@@H]2C(=O)N(C3CCCC3)C(=O)[C@H]12 (stereo partly specified),8%,-11%,i,-1%,-13%,i
C=CCOc1ccccc1C1C2=C(CC(C)(C)CC2=O)Nc2c1c(=O)n(C)c(=O)n2C (stereo unspecified),-6%,12%,6.3e-07M*,10%,13µM*,8.2e-07M*
COc1ccc(OC)c(NC(=O)CSc2nc3ccccc3c(=O)n2CCNC(C)=O)c1,-1%,10µM*,8.9e-08M*,0%,3%,1.1e-07M*
Brc1cccc(-c2nnc3n2CCCCC3)c1,2%,4%,1.4e-08M*,3%,12%,1.6e-08M*

# Bioassay records as filed in PubChem.
